Reference: PubChem BioAssay (EPA / NIEHS)
Activity calls are given as the source filed them. The calls were made as follows: active = hit-call score of the fitted dose curve at least 0.9, where 1 is the maximum; inactive = score below 0.9.

What was measured:
[1] = target: Bile acid receptor (Homo sapiens) (UniProt Q96RI1); assay: ATG_IR1_CIS: Attagene CIS-FACTORIAL HepG2 Assay for human Nuclear Receptor Subfamily 1 Group H Member 4 (NR1H4), IR1 submotif (AID 2282946); conditions: IR1 reporter transcription, actives raise or lower the signal
Method in brief: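 Fluorescence of capillary-separated, HpaI-digested RT-PCR reporter products gave IR1-element mRNA induction in HepG2 cells 24 h after dosing. Endogenous transcription factors drove the cis-regulated reporters; activity was fitted bidirectionally against DMSO.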

[2] = ATG_ISRE_CIS: Attagene CIS-FACTORIAL HepG2 Assay for human Interferon Regulatory Factor 1 (IRF1) binding to an Interferon-Stimulated Response Element (ISRE) (AID 2282948); conditions: HepG2 ISRE cis-reporter (Attagene), mRNA transcription readout; actives raise or lower the signal
Method in brief: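 Multiplexed mRNA reporter readout in human liver HepG2 cells: cis-element-driven reporters transfected, compound added for 24 h, transcripts amplified, fluorescently labelled and sized by capillary electrophoresis; curve fitting bidirectional against DMSO.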

[3] = ATG_M_06_CIS: Attagene CIS-FACTORIAL HepG2 Assay for M06 Transcription Factor (Internal Marker) (AID 2282950); conditions: HepG2 Attagene CIS-FACTORIAL M06 internal marker reporter; actives raise or lower the signal
Method in brief: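 HepG2 liver cells, 24 h exposure. Reporter transcripts from transfected cis-element constructs quantified by RT-PCR/capillary electrophoresis fluorescence. Bidirectional curve fit against DMSO.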

[4] = target: Hypoxia-inducible factor 1-alpha (Homo sapiens) (UniProt Q16665); assay: ATG_HIF1a_CIS: Attagene CIS-FACTORIAL HepG2 Assay for human Hypoxia Inducible Factor 1 (HIF1A) (AID 2282951); conditions: HepG2 Attagene cis-factorial HIF1a reporter transcription; actives raise or lower the signal
Method in brief: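 Measures endogenous transcription-factor activity through cis-regulated reporter mRNA in HepG2. Cells dosed 24 h; transcripts quantified by RT-PCR with 6-FAM-labelled products separated by capillary electrophoresis; DMSO serves as negative control.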

[5] = target: Hepatocyte nuclear factor 6 (Homo sapiens) (UniProt Q9UBC0); assay: ATG_HNF6_CIS: Attagene CIS-FACTORIAL HepG2 Assay for human Hepatocyte Nuclear Factor 6 (HNF6) (AID 2282952); conditions: HepG2 Attagene cis-factorial HNF6 reporter transcription; actives raise or lower the signal
Method in brief: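 Twenty-four-hour chemical treatment of reporter-transfected HepG2 cells precedes RNA isolation, DNase-treated reverse transcription and PCR of reporter sequences. Labelled fragments are sized by capillary electrophoresis and fitted bidirectionally versus DMSO.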

[6] = target: Heat shock factor protein 1 (Homo sapiens) (UniProt Q00613); assay: ATG_HSE_CIS: Attagene CIS-FACTORIAL HepG2 Assay for human Heat Shock Transcription Factor 1 (HSE) (AID 2282953); conditions: HepG2 HSE cis-reporter, Attagene RNA transcription; actives raise or lower the signal
Method in brief: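 Endogenous transcription factor activity captured via cis-promoter reporter units transfected into HepG2; treatment lasted 24 h. Fluorescence intensity of reporter fragments analysed with bidirectional curve fitting, DMSO baseline.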

[7] = ATG_MRE_CIS: Attagene CIS-FACTORIAL HepG2 Assay for human Metal Responsive Element (MRE) (AID 2282954); conditions: HepG2 MRE cis-reporter transcription, Attagene multiplex; actives raise or lower the signal
Method in brief: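 Measured here is mRNA induction from an MRE cis-element reporter in HepG2 after 24 h, quantified by fluorescence of labelled RT-PCR products on capillary electrophoresis; gain- and loss-of-signal fits use DMSO as baseline.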

[8] = ATG_PBREM_CIS: Attagene CIS-FACTORIAL HepG2 Assay for human Phenobarbital-responsive Enhancer Module (PBREM) (AID 2282955); conditions: HepG2 PBREM cis-reporter, Attagene multiplexed transcription; actives raise or lower the signal
Method in brief: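 Fluorescence of labelled reporter cDNA fragments, resolved by capillary electrophoresis, gives mRNA induction in transfected HepG2 cells treated for 24 h; DMSO serves as negative control and baseline.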

[9] = ATG_M_32_CIS: Attagene CIS-FACTORIAL HepG2 Assay for M32 Transcription Factor (Internal Marker) (AID 2282949); conditions: HepG2 Attagene cis-factorial M32 reporter, mRNA; actives raise or lower the signal;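 also: background control marker of the multiplexed CIS panel rather than a real target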
Method in brief: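 HepG2 human liver cells transiently transfected with cis-promoter-driven multiple reporter transcription units, dosed 24 h. Reporter mRNA quantified by RT-PCR, FAM-labelled primer extension, HpaI digest and capillary electrophoresis; bidirectional fit versus DMSO baseline.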

[10] = ATG_GRE_CIS: Attagene CIS-FACTORIAL HepG2 Assay for human Glucocorticoid Response Elements (GRE) (AID 2282947); conditions: HepG2 GRE cis-reporter, Attagene multiplex mRNA; actives raise or lower the signal
Method in brief: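 Fluorescence intensity of reporter-specific cDNA fragments, separated by capillary electrophoresis, provides the signal. Constructs carry cis-regulating promoters in transiently transfected HepG2 liver cells; 24 h incubation; fitting is bidirectional against DMSO.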

Sequence of Hypoxia-inducible factor 1-alpha (Homo sapiens) (Q16665 whole entry, looked up): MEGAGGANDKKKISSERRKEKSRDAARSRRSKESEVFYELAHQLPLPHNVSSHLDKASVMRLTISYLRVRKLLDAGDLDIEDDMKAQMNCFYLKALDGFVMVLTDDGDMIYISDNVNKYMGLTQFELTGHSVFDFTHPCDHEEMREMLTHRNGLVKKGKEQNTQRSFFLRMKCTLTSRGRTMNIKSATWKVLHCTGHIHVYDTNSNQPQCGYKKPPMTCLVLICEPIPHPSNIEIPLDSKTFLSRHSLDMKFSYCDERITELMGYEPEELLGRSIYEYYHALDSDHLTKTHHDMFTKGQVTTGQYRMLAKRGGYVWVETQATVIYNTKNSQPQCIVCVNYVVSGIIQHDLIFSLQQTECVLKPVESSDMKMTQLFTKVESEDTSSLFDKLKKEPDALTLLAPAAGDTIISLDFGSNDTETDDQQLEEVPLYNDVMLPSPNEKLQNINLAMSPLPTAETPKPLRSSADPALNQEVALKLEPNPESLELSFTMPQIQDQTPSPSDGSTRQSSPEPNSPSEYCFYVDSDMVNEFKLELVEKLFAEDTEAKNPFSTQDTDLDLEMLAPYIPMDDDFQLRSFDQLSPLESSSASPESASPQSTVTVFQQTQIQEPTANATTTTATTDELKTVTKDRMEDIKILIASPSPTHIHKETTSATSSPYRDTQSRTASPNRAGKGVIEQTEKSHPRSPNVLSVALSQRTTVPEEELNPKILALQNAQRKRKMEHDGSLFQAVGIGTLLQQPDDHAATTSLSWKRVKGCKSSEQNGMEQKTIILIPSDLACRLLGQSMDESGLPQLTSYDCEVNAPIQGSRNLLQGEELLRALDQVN
Sequence of Bile acid receptor (Homo sapiens) (Q96RI1 whole entry, looked up): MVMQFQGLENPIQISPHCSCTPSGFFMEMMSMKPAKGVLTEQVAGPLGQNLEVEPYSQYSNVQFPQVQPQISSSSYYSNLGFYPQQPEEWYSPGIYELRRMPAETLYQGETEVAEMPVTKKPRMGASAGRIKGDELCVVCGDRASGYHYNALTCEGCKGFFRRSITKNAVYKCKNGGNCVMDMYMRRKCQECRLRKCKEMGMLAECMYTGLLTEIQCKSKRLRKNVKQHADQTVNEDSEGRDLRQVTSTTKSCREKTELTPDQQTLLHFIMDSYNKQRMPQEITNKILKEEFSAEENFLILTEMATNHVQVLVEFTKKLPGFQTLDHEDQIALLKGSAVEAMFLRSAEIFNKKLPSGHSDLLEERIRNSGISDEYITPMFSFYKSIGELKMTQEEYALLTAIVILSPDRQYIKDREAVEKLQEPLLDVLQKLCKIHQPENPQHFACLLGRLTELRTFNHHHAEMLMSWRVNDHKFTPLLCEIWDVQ
Sequence of Hepatocyte nuclear factor 6 (Homo sapiens) (Q9UBC0 whole entry, looked up, the tested form may be a part): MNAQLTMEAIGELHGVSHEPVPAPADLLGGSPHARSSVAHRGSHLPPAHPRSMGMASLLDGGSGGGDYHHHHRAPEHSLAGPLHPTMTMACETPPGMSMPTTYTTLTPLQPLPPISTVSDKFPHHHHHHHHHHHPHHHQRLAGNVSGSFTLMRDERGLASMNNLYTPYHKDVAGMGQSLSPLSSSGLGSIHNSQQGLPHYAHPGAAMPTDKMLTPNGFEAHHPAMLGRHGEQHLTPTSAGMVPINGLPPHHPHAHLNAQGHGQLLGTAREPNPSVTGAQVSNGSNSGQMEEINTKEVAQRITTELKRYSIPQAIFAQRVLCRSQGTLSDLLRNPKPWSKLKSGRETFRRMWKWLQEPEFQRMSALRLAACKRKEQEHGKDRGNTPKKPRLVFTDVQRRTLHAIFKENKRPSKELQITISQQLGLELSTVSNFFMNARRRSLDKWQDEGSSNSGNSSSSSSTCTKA
Sequence of Heat shock factor protein 1 (Homo sapiens) (Q00613 whole entry, looked up, the tested form may be a part): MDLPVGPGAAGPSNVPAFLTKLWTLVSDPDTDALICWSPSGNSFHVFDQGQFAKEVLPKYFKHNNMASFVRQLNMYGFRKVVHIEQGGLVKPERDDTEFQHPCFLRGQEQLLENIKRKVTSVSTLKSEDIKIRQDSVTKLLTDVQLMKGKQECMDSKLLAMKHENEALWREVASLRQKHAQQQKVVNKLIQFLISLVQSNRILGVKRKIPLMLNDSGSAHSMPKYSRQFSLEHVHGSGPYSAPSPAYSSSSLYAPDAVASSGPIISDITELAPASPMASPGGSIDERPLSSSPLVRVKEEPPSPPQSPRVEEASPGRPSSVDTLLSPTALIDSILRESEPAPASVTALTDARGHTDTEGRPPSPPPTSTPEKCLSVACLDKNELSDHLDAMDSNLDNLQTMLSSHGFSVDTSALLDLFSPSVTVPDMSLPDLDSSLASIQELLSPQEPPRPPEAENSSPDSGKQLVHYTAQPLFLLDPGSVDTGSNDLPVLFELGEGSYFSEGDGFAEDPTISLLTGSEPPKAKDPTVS

Structure (SMILES) | outcome [1] | AC50 [2] | outcome [3] | outcome [4] | outcome [5] | outcome [6] | outcome [7] | outcome [8] | outcome [2] | outcome [9] | AC50 [1] | AC50 [5] | AC50 [6] | AC50 [7] | outcome [10] | AC50 [4]
CC(=O)[C@H]1CC[C@H]2[C@@H]3CC=C4C[C@@H](O)CC[C@]4(C)[C@H]3CC[C@]12C | inactive | 36 µM (active) | inactive | inactive | inactive | inactive | inactive | inactive | – | – | – | – | – | – | – | –
Cc1ccc(Nc2ccc(O)c3c2C(=O)c2ccccc2C3=O)cc1 | inactive | – | inactive | inactive | inactive | inactive | inactive | inactive | inactive | inactive | – | – | – | – | – | –
Clc1nc(C(Cl)(Cl)Cl)c(Cl)c(Cl)c1Cl | – | 62.7 µM (active) | inactive | inactive | – | – | – | inactive | – | inactive | 22.6 µM (active) | 49.9 µM (active) | 53.9 µM (active) | 54.4 µM (active) | – | –
O=C1NC(=O)c2ccccc21 | inactive | – | inactive | inactive | inactive | inactive | inactive | inactive | inactive | inactive | – | – | – | – | – | –
N#Cc1nc(Cl)c(Cl)c(Cl)c1Cl | – | – | inactive | – | – | – | – | inactive | – | inactive | 4.18 µM (active) | 5.48 µM (active) | – | 2.63 µM (active) | inactive | 3.71 µM (active)
CC(=O)/C=C/C1=C(C)CCCC1(C)C | inactive | – | inactive | inactive | inactive | inactive | inactive | – | – | inactive | – | – | – | – | – | –
O=P(c1ccccc1)(c1ccccc1)c1ccccc1 | inactive | – | inactive | inactive | inactive | inactive | – | inactive | – | inactive | – | – | – | – | – | –
O=C(Nc1ccccc1)c1cc([N+](=O)[O-])ccc1Cl | inactive | – | inactive | – | inactive | – | – | – | – | – | – | – | 154 µM (active) | 18.5 µM (active) | inactive | 24.1 µM (active)
CC(=O)OCC=Cc1ccccc1 | inactive | – | inactive | inactive | inactive | inactive | inactive | – | – | inactive | – | – | – | – | inactive | –
CN(CCOc1ccc(CC2SC(=O)NC2=O)cc1)c1ccccn1 (stereo not drawn) | inactive | – | inactive | inactive | inactive | inactive | inactive | – | inactive | inactive | – | – | – | – | – | –
O=C1O[C@@H]2[C@@H](O)[C@H](O)O[C@@H]2[C@H]1O | inactive | – | inactive | inactive | inactive | – | inactive | inactive | – | inactive | – | – | – | – | inactive | –
C=C[Si](OCC)(OCC)OCC | – | – | inactive | inactive | inactive | inactive | inactive | – | inactive | inactive | – | – | – | – | inactive | –
CC(C)Oc1ccccc1O | – | – | inactive | inactive | inactive | inactive | inactive | inactive | inactive | inactive | – | – | – | – | inactive | –
CCCCCCCCC | – | – | inactive | inactive | inactive | inactive | inactive | – | inactive | inactive | – | – | – | – | inactive | –
COc1ccc(Nc2ccccc2)c(C)c1 | – | – | inactive | inactive | inactive | inactive | – | – | inactive | inactive | – | – | – | 128 µM (active) | inactive | –
CC(C)(C)c1n[nH]c(=S)n(N)c1=O | – | – | inactive | inactive | inactive | inactive | inactive | inactive | inactive | inactive | – | – | – | – | inactive | –
O=C(Oc1ccccc1)c1ccc(O)cc1 | – | – | inactive | – | inactive | inactive | inactive | – | inactive | inactive | – | – | – | – | inactive | 176 µM (active)
